Laboratory results taken from PubChem BioAssay AID485344 (National Center for Advancing Translational Sciences (NCATS), 2010).
Screen size: about 340,000 compounds; about 6,900 (2%) were called active. No stated cut-off is given here; in the data, active means inhibition above about 30%; inactive means below that, where a call was filed. Shown is part of a subset that was picked to be rich in actives.

Each compound was assayed against D(2) dopamine receptor (Homo sapiens) (UniProt P14416) (assay: HTS Assay for Allosteric Antagonists of the Human D2 Dopamine Receptor: Primary Screen for Antagonists). Settings: HEK293 TREx D2 cells, calcium flux, dopamine EC80; at 10 µM; active compounds read high.
Sequence of D(2) dopamine receptor (Homo sapiens) (P14416 whole entry, looked up): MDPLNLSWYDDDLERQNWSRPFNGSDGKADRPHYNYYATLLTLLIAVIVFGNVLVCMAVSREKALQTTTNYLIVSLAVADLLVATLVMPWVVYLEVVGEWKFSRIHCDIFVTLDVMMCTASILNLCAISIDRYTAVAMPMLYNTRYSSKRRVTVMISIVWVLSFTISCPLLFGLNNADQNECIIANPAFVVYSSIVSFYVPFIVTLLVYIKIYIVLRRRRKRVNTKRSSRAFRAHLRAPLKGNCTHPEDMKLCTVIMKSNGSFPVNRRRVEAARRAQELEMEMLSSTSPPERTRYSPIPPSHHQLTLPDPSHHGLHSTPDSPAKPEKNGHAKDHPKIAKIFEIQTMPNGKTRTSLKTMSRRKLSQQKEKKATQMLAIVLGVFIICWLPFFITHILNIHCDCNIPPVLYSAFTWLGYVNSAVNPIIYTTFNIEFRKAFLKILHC
Outline: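 Read-out: kinetic calcium fluorescence (1 cycle/s) in inducible HEK293 T-REx D2 cells after an EC80 dopamine addition that followed 180 s compound preincubation. Loss of the dopamine response indicates antagonism.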
Further: 0% is about no effect.

inhibition, inactive:
CC(=O)Nc1ccccc1NC(=O)c1cc(C)cc(C)c1 13.8%, O=C1C=C(c2cc(C(F)(F)F)cc(C(F)(F)F)c2)C[C@@H](c2ccc3c(c2)OCO3)C1 8.46%, Cc1cccc(NC(=O)N2CCCCCC2)c1C 9.43%, CCOC(=O)C1CCCN(C(=O)c2ccc(C)c(S(=O)(=O)N3CCCCC3)c2)C1 (configuration not stated) -2.03%, Cc1cc(NC(=O)COc2ccc([N+](=O)[O-])cc2)no1 -5.38%, COc1ccccc1NC(=O)COc1ccc(C(=O)OCC(=O)N(C(C)C)C(C)C)cc1OC 11.9%, COC(=O)[C@]1(S(=O)(=O)c2ccccc2)C[C@@H]2ON=C(c3ccc(OC)cc3)[C@@H]2C1 -8.41%, Cc1ccc(-c2nn(-c3ccccc3)cc2C(=O)NCCCN2CCCC2=O)cc1 -11.6%, CCOc1ccc(S(=O)(=O)Nc2cccc(C(=O)NCC3(N4CCCCC4)CCCCC3)c2)cc1 -9.84%, Cc1cc(C)nc(NC(=O)c2cccc([N+](=O)[O-])c2)c1 14.3%, CCOC(=O)C(C)N(c1ccccc1Cl)S(C)(=O)=O (configuration not stated) -9.97%, COCc1c(C(=O)OCC(=O)Nc2ccc(OC(F)F)cc2)oc2ccccc12 -10.8%, CN1CCC(N(C)S(=O)(=O)c2ccc(NC(=O)c3cccc(C#N)c3)cc2)CC1 -21.6%, COc1ccc(CN2CCCC(N3CCc4ccccc4C3)C2)c(O)c1 (configuration not stated) -20%, CN(C)S(=O)(=O)c1cccc(NC(=O)COc2ccc3ccccc3c2)c1 7.96%, Cc1nn(Cc2ccccc2)c(C)c1C(=O)N1CCN(CC(=O)Nc2ccccc2Cl)CC1 0.422%, O=S(=O)(c1ccc(SCc2ccc(Br)cc2)nc1)N1CCOCC1 -7.49%, COCCn1c(C)cc(C(=O)CSc2nnc(C3CC3)n2C2CC2)c1C -24.6%, Cc1cc(C)cc(NC(=O)COC(=O)c2cc(C)oc2C)c1 -1.43%, COc1ccc(CNC(=O)C(=O)N2CCC3(CC2)OCCN3S(=O)(=O)c2ccc(C)cc2)cc1 -3.99%, CSc1ccccc1C(=O)OCC(=O)N1CCN(C(C)=O)CC1 0.24%, CCN1C(=O)/C(=C\N2CCN(c3cccc(Cl)c3)CC2)SC1=S -0.63%, Cc1ccc(N(CC(O)CN2CCCC2)S(=O)(=O)c2ccccc2)cc1 (configuration not stated) -18.8%, Cc1ccc(C(=O)Nc2ncccc2C)cc1S(=O)(=O)N1CCOCC1 -29.3%, COC(=O)CCC(=O)N1CCCC(CO)(Cc2ccccc2)C1 (configuration not stated) 3.17%, CCCc1nnc(NC(=O)c2cc(OC)cc(OC)c2)s1 -9.73%, Fc1ccc(NC(=S)N2CCc3[nH]c4ccccc4c3C2)cc1 -0.813%, COc1ccc(OC)c(Nc2nc(-c3ccc(O)c(O)c3)cs2)c1 -3.66%, O=C(Nc1ccccc1F)c1ccc(S(=O)(=O)N2CCCCCC2)cc1 -10.1%, Cc1ccccc1NC(=O)Cc1nc(COC(=O)c2ccc(C(F)(F)F)cc2)cs1 2.02%, CCOc1ccc(C(=O)CCC(=O)Nc2ccncc2)cc1 -7.41%, COc1ccc(NC(=S)N2CCC(NC(=O)c3cccc(F)c3)CC2)cc1 -6.43%, CN(CC(=O)Nc1ccc(S(=O)(=O)N2CCCC2)cc1)Cc1ccc(Cl)c(Cl)c1 -19.3%, CCCCOC(=O)c1[nH]c(C)c(C(=O)OC)c1C -12.8%, Cc1ccc2c(c1)N(C(=O)CCC(=O)NCc1cccnc1)CCO2 13.2%, O=C(CN1CCN(S(=O)(=O)c2cccc(Cl)c2)CC1)N1CCCCC1 14%, COc1cccc(C(=O)OCC(=O)c2[nH]c(C)c(C(C)=O)c2C)c1 8.22%, Cc1ccnc(NC(=O)C(C)N2C(=O)c3ccccc3C2=O)c1 (configuration not stated) -8.26%, Cc1ccc(NC(=O)Cc2nc(COC(=O)C(C)NS(=O)(=O)c3ccc(C)cc3)cs2)cc1 (configuration not stated) 2.42%, CC1(C(=O)OCC(=O)Nc2ncc(Cl)cc2Cl)CC1(Cl)Cl (configuration not stated) 11.7%, CN(CC(=O)Nc1ccc(OC(F)(F)F)cc1)C(=O)C1CCC1 -3.8%, Cc1ccc2c(c1)C1CN(C)CCC1N2S(=O)(=O)c1cccc(F)c1 (configuration not stated) -6.37%, Cc1ccc(OCC(=O)Nc2ccccc2C(=O)NC2CC2)cc1 -3.15%, CC(C)(C)OC(=O)N/N=C/c1cn(-c2ccccc2)nc1-c1cccnc1 -2.64%, COc1cc(C(CCN2CCN(c3ccccc3)CC2)c2c(OC)cc(OC)c3ccc(=O)oc23)cc(OC)c1OC (configuration not stated) 23%, CC(=O)c1cccc(CN2CCC(CO)(Cc3ccccc3)CC2)c1 3.1%, Brc1ccccc1CN1CCC(Cc2ccccc2)CC1 17.7%, COc1ccc(C(=O)NCc2ccc(Cl)cc2)cc1S(=O)(=O)N1CCCC1 -28.1%, CCOC(=O)CNc1nc(Cl)nc(Nc2ccccc2)n1 6.97%, Cc1ccc(C(CC(=O)O)NC(=O)c2ccc(S(=O)(=O)N3CCCC3)cc2)cc1 (configuration not stated) 8.12%, Cc1cc(C(=O)N/N=C\C(Br)=C\c2ccccc2)c(C)o1 1.9%, COC(=O)c1cc(S(=O)(=O)NCC2CCN(Cc3ccc(Cl)cc3)CC2)cn1C -3.52%, CCN(CC)c1ccc(NC(=O)CN2CCN(c3ccccn3)CC2)cc1 5.78%, Cc1nn(CC(=O)N2CCCCC2)c(=O)c2nn(-c3ccccc3)c(C)c12 20.3%, COCCCNC(=O)C1CC(=O)N(c2ccc(C)cc2)C1 (configuration not stated) -5.47%, COc1ccccc1NC(=O)CN(c1ccccc1OC)S(=O)(=O)c1ccccc1 -0.319%, C/C(=N\NC(=S)NCc1ccccc1)C1CCCCC1 -10.6%, COc1ccc(N2CCN(C(=O)CCNC(=O)c3ccc(Br)cc3)CC2)cc1 -5.34%, O=C(CCNC(=O)c1ccc(Br)cc1)NCC(c1ccco1)N1CCCCC1 (configuration not stated) 17%, COc1ccc(C)cc1NC(=O)c1cc(-c2ccccc2)nc2c1cnn2C(C)C 5.18%, CN(CC(=O)Nc1c(Cl)cccc1Cl)C(=O)CC1OC(=O)c2ccccc21 (configuration not stated) 4.45%, CCCc1ccc(C(=O)COC(=O)CN2C(=O)NC3(CCCCC3C)C2=O)cc1 (configuration not stated) -19.2%, CC1(C)CC(=O)C=C(c2cccc3c2Oc2ccccc2S3)C1 2.71%, Cc1ccc(OCC(=O)N2CCN(S(=O)(=O)c3ccc(Cl)s3)CC2)cc1C -12%, Cc1ccc(C)c(S(=O)(=O)Nc2cccc(-n3cnnn3)c2)c1 4.04%, CCOc1ccc(CCNC(=O)COC(=O)CCS(=O)(=O)c2ccc(C)cc2)cc1OCC -15.8%, CN(Cc1ccccc1Cl)C(=O)C1CCC(=O)N(CCc2cccc(F)c2)C1 (configuration not stated) -0.289%, CCCN(CC(=O)NC(=O)NC1CCCCC1)CC(=O)Nc1cc(Cl)ccc1Cl -13.3%, CN(C(=O)Cn1nnc(-c2ccc(F)cc2)n1)C1CCS(=O)(=O)C1 (configuration not stated) 9.49%, COc1ccc(-c2sc3ccc(OC)cc3c2C#Cc2ccccn2)cc1 -2.01%, Cc1nn(Cc2ccccc2)c(C)c1CNC(=O)c1ccc(F)c(S(=O)(=O)N2CCOCC2)c1 5.64%, COc1ccc(CNC(=O)C(C)NCc2ccccc2Cl)cc1 (configuration not stated) 2.26%, Cc1ccc2nc(NC(=O)C3CSC4(C)CCC(=O)N34)sc2c1 (configuration not stated) -20%, Clc1ccc(CN2CCCCCC2)cc1Cl 26.4%, CCN1CCN(C(=O)N[C@@H](C(=O)N[C@@H]2C(=O)N3C(C(=O)O)=C(CSc4nnnn4C)CS[C@H]23)c2ccc(O)cc2)C(=O)C1=O -6.07%

inhibition, active:
O=C(O)c1cccnc1Sc1ncnc2sc3c(c12)CCC3 34.2%, CCOC(=O)C1=C(c2ccccc2)O/C(=C(/C(=O)OC)C(F)(F)F)S1 39%, O=C(CNC(=O)C(c1ccccc1)c1ccccc1)N/N=C\c1ccc2c(c1)OCO2 34.6%, CNC(=O)NC(=O)C(C)N1CCN(C/C=C/c2ccccc2)CC1 (configuration not stated) 33.5%, NC(=O)NC(CC(=O)NNC(=O)c1ccccn1)c1ccc(Cl)cc1 (configuration not stated) 35.3%, CCn1c(C)nc2c1C(=O)c1ccccc1C2=O 34.8%, CCOc1ccccc1OCCCNCc1ccccc1 50%, O=C(Nn1cnc2ccccc2c1=O)c1ccccc1 31.2%, CC(=O)N/C(=C/c1ccc(Cl)cc1)C(=O)NCCc1c[nH]c2ccccc12 31%, O=C(COC(=O)c1ccccc1Cl)NC1CCCCCCC1 40.2%, O=C(CCNS(=O)(=O)c1ccccc1)NCCSc1ccc(Br)cc1 45.1%, CNCC(O)c1ccc(O)c(O)c1 (configuration not stated) 84.7%, Cc1cccc(OCC(O)Cn2c(=N)n(CCN3CCOCC3)c3ccccc32)c1 (configuration not stated) 31.7%, COc1cc(CNCc2ccc(OC)c3ccccc23)cc(OC)c1OC 33%, CS(=O)(=O)N1CCC(C(=O)N2CCN(c3ccccc3)CC2)CC1 47.3%, CN(CC(=O)Nc1cccc(F)c1)C(=O)C1CC(=O)N(CCc2ccccc2)C1 (configuration not stated) 33.5%, CS(=O)(=O)c1ccc2nc(NC(=O)C3CCCCC3)sc2c1 30.6%
